Assay outcomes deposited in PubChem BioAssay by National Center for Advancing Translational Sciences (NCATS).
This is a sample that favours compounds with a hit; in the whole collection about 9.3% have one here.
Rab9 promoter act – activates the Rab9 promoter. Huh7 Rab9 promoter-luciferase reporter, luminescence, 24 h. Potency, µM (doses to about 9.22 µM), usual class: activators. hit rate 2.8% among 320,000; also: nearly all actives have a fitted effect of over 60% in size
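Quantitative HTS format; Huh7 Rab9-luciferase reporter cells (1500/well) receive compound 2 h post-plating, incubate 24 h at 37 °C, then get luciferase reagent for 10 min before luminescence reading.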
FLuc counter – inhibits or activates purified firefly luciferase, miR-21 counter-screen. P08659. purified FLuc, Km substrates, luminescence inhibition. Potency, µM (top dose mostly 57.5 µM), most hits filed as inhibitors. hit rate 6.9% among 360,000; also: nearly all actives have a fitted effect of over 55% in size
Target sequence (P08659 whole entry, looked up): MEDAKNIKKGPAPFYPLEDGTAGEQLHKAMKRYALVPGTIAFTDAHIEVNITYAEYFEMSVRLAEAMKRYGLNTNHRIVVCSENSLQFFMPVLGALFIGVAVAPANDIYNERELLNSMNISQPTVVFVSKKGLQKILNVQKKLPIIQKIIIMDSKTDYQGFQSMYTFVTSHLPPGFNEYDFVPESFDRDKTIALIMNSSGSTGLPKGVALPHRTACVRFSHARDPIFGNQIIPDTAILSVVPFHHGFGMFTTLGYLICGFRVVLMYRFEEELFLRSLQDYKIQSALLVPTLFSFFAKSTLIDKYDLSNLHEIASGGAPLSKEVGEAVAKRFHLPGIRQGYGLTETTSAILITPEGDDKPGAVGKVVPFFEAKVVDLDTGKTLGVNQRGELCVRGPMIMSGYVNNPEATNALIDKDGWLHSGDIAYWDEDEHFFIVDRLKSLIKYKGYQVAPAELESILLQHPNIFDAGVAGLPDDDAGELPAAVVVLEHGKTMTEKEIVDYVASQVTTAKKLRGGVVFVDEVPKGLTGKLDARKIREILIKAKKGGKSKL
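Purified P. pyralis luciferase, 10 nM final, with Km-level 10 uM D-luciferin and 10 uM ATP in 50 mM Tris acetate pH 7.5, 10 mM Mg acetate, 0.01% Tween-20, 0.05% BSA; 6-point qHTS titration about 60 µM downward; luminescence read.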
SMN2 splice up – increases expression of the SMN2 splice variant; hit rate 2.8% among 210,000; HEK293 SMN2-luciferase splicing reporter, luminescence, 30-36 h; Potency, µM (doses to about 46.1 µM), usual class: activators; also: nearly all actives have a fitted effect of over 55% in size
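HEK293 cells carry an SMN2 […]–luciferase reporter in which exon 7 inclusion puts luciferase in frame. Cells were plated 10-12 h before compound addition, then incubated 30-36 h at 37C. ONE-Glo luminescence was read; sodium butyrate at 4.5 mM final served as control.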
ELG1 genotox – inducers of genotoxicity in HEK293T ELG1-luciferase cells. AID 504466. hit rate 1.3% among 330,000. Potency, µM (highest dose often 46 µM), most hits filed as activators. HEK293T ELG1-luciferase reporter, luminescence, 16 h; also: nearly all actives have a fitted effect of over 60% in size
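Genotoxic stress is detected as increased luminescence from luciferase-tagged ELG1 in HEK293T cells, measured with ONE-Glo after a 16 hr treatment at 37 °C.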
NPC1 promoter act – activates the NPC1 promoter | Huh7 NPC1 promoter luciferase reporter, 24 h | Potency, µM (titrated, usually from 9.22 µM), most hits filed as activators | hit rate 2.4% among 320,000 | AID 485313; also: nearly all actives have a fitted effect of over 60% in size
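Quantitative HTS used a cell-based reporter: Huh7 cells stably bearing the NPC1 promoter upstream of luciferase were treated with compounds for 24 h, and promoter activation was read as luminescence.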
ELG1 repair inh – blocks ELG1-dependent DNA repair in HEK293T cells | HEK293T ELG1-luciferase reporter, luminescence, 16 h; DNA damage induced by 5-fluorouridine | Potency, µM (series often up to 46.1 µM), hits mostly inhibitors | hit rate 2.3% among 330,000 | AID 504467; also: nearly all actives have a fitted effect of over 55% in size
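HEK293T cells expressing luciferase-tagged ELG1 (2,000/well) received 5-Fluorouridine plus compound or DMSO for 16 hr at 37 °C. Luciferase was read by ONE-Glo luminescence after 30 min at room temperature.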
Each line names hits and unclear results; the compound was inactive in the other large screens. Calls follow the shape of the dose curve; as a rule, active = well fitted curve in the direction sought with a large enough effect; inconclusive = small, poorly fitted or top-dose-only effect, or another doubt; inactive = no such curve, though single readings can be large; an effect the other way counts as inactive or inconclusive.

O=C(CSc1nnc(-c2ccc(F)cc2)o1)N1CCCCC1	Rab9 promoter act inconclusive, FLuc counter inconclusive, ELG1 genotox 21µM, NPC1 promoter act inconclusive, ELG1 repair inh inconclusive (no result: SMN2 splice up)
COc1ccc(CC2(CO)CCN(S(=O)(=O)c3c(C)nn(C)c3Cl)CC2)cc1	ELG1 repair inh inconclusive (no result: SMN2 splice up)
Cc1ccc(C(=O)OCC(=O)N2CCC(C)CC2)cc1S(=O)(=O)N1CCCCC1	FLuc counter 17µM (no result: SMN2 splice up)
Cc1ccc(-c2csc(-c3c[nH]c4ccccc34)n2)c(C)c1	FLuc counter inconclusive, NPC1 promoter act inconclusive
CCOC(=O)C(CCCOc1cccc(OC)c1)C(=O)OCC	none
O=C(NCCN1CCCCC1)c1ccc(Cn2c(SCc3ccc(F)cc3)nc3cccnc32)cc1	FLuc counter 8.5µM (no result: Rab9 promoter act, ELG1 genotox, NPC1 promoter act, ELG1 repair inh)
Cc1ncc([N+](=O)[O-])n1CCOC(=O)C12CC3CC(CC(C3)C1)C2	none
COc1ccc(CC2(CO)CCN(Cc3cccnc3)CC2)cc1	Rab9 promoter act inconclusive, FLuc counter 15µM (no result: SMN2 splice up)
COc1cc(N/N=C/c2ccc(N(C)C)cc2)ncn1	Rab9 promoter act inconclusive, FLuc counter 0.85µM, SMN2 splice up 2.2µM, ELG1 genotox 1.2µM, NPC1 promoter act 1.3µM, ELG1 repair inh inconclusive
O=C(NCCCn1ccnc1)c1cc2c(s1)CCCCC2	FLuc counter 17µM, ELG1 genotox inconclusive
S=C(N/N=C/c1ccc(Br)cc1)N1CCCCC1	Rab9 promoter act 0.89µM, FLuc counter 27µM, ELG1 genotox inconclusive, NPC1 promoter act 4µM, ELG1 repair inh inconclusive (no result: SMN2 splice up)
CCc1nc(SCC(=O)Nc2nccs2)c2oc3ccccc3c2n1	ELG1 repair inh inconclusive
Cc1ccc(C(=O)Nc2ccc(Br)c(C(F)(F)F)c2)cc1	Rab9 promoter act inconclusive, FLuc counter 13.5µM, NPC1 promoter act inconclusive, ELG1 repair inh inconclusive
O=C(Nc1ccccc1)C1Cc2ccccc2CN1C(=O)c1ccco1 (centres undefined)	FLuc counter 19µM, ELG1 repair inh inconclusive
C=CC(C)(C)c1cc2cc3ccoc3cc2oc1=O	FLuc counter 21µM
COc1cccc(-c2cc(C(=O)Nc3cccnc3Cl)no2)c1	ELG1 genotox inconclusive, ELG1 repair inh inconclusive
CN(C)CCNC(=O)c1ccc(Cn2c(SCc3ccc(F)cc3)nc3cccnc32)cc1	FLuc counter 6µM (no result: Rab9 promoter act, SMN2 splice up, ELG1 genotox, NPC1 promoter act, ELG1 repair inh)
CC1=Nn2c(nnc2-c2ccco2)SC1	none
CC1CCC(NC(=O)c2cc3c(s2)CCCC3)CC1 (centres undefined)	Rab9 promoter act inconclusive, FLuc counter 12µM, ELG1 genotox inconclusive, NPC1 promoter act inconclusive, ELG1 repair inh inconclusive (no result: SMN2 splice up)
COc1ccc(/C(N)=N/OC(=O)c2ccc([N+](=O)[O-])c(C)c2)cc1OC	FLuc counter inconclusive
Cc1ccc2[nH]c(C(=O)O)c(NC(=O)[C@@H]3C[C@@H]3c3ccccc3)c2c1	none (no result: SMN2 splice up)
C=CCn1c(-c2cccc(OC)c2)nc2nc3ccccc3nc21	FLuc counter 15µM
Cc1ccc(Nc2cc(C)nc3nc(Cc4ccc(Cl)cc4)nn23)cc1	none (no result: Rab9 promoter act, ELG1 genotox, NPC1 promoter act, ELG1 repair inh)
CN=C1S/C(=C\c2cn(CC(=O)OC)c3ccccc23)C(=O)N1C	FLuc counter 17µM
COc1cc(C(=O)Nc2sc(C)c(C)c2C(=O)O)cc(OC)c1OC	FLuc counter inconclusive (no result: SMN2 splice up)
CCCC(=O)Nc1ccc(-c2csc(NNC(C)=O)n2)cc1	none (no result: SMN2 splice up)
CC(C)(C)[C@H]1C=C(C(=O)N2CCN(Cc3ccc4c(c3)OCO4)CC2)O[C@@H](OCc2ccc(CO)cc2)C1	ELG1 repair inh 5.2µM (no result: SMN2 splice up)
Nc1nc(-c2ccc3c(c2)CCC(=O)N3)cs1	FLuc counter inconclusive, SMN2 splice up inconclusive, ELG1 genotox inconclusive, ELG1 repair inh inconclusive
Cc1ccc(-n2nc(C)c(/C=N/NC(=O)c3cccnc3)c2Cl)cc1	FLuc counter inconclusive
O=C(Nc1nc2ccccc2s1)c1cnccn1	Rab9 promoter act 0.316µM, FLuc counter 2.13µM, SMN2 splice up 6.31µM, ELG1 genotox 0.461µM, NPC1 promoter act 1.12µM, ELG1 repair inh inconclusive
